# From PubChem BioAssay AID1832 (Broad Institute, 2009)
# Out of some 300,000 compounds screened, about 1,100 (0.37%) were called active. Only a selection was taken, and actives are over-represented in it overall. A number with no mark means an inactive call.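 How the source made its calls: active means inhibition past about -25% in most replicates, and total fluorescence under double the plate's negative control median (limit read from the data); inconclusive means replicates evenly split on the limit, or fluorescence at least double controls; inactive means too little inhibition in most replicates.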
# Biological target: Zinc finger protein mex-5 (Caenorhabditis elegans) (UniProt Q9XUB2)
# Assay: MEX-5 zinc finger RNA-binding disruptors – biochemical, C. elegans, fluorescence polarization, MLPCN library, primary screen (AID 1832);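 further: 0% = DMSO and -100% = 5 µM competing unlabeled TCR2 RNA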
# Conditions: MEX-5/FITC-TCR2 RNA binding, at 10 µM, stronger effect = lower value
# Chain of Zinc finger protein mex-5 (Caenorhabditis elegans) (Q9XUB2 whole entry, looked up): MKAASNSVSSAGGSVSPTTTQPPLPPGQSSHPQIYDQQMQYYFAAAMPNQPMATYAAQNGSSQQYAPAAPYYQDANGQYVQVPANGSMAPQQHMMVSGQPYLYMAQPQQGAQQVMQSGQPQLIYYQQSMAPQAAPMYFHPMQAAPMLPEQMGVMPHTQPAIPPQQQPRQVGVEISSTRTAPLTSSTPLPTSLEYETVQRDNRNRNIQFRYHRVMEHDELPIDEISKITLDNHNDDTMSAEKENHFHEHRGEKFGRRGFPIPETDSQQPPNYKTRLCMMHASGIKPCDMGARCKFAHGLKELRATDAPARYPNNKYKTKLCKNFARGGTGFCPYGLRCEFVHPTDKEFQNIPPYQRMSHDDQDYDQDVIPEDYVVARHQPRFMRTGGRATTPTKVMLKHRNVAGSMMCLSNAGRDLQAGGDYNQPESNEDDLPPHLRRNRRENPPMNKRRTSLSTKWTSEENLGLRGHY
row,Structure (SMILES),activity score (negative = inhibition of binding)
1,O=C1NC(=O)N(c2ccc(F)cc2)C(=O)/C1=C/c1ccc2c(c1)CCCN2Cc1ccccc1,-7.18%
2,CN(C)CC1CCCCC1OC(=O)c1ccc(Cl)c(Cl)c1 (stereo not given),-0.533%
3,Cc1cccc(N2C(=O)NC(=O)/C(=C\c3cnn(-c4ccccc4)c3)C2=O)c1,1.06%
4,COc1cccc(-c2nc3ccc(N4CCN(C)CC4)cc3[nH]2)c1,2.54%
5,COc1ccc2[nH]c3c(c2c1)CCN[C@H]3C,2.22%
6,O=Cc1cn(Cc2ccc(F)cc2Cl)c2ccccc12,-1.5%
7,Cc1cc(/C=C2/C(=O)NC(=O)N(Cc3ccco3)C2=O)c(C)n1-c1ccc(C(=O)O)cc1,-4.55%
8,O=C1NC(=O)N(c2ccccc2)C(=O)/C1=C/c1ccc([N+](=O)[O-])s1,-35.6% (active)
9,COc1ccc(N2C(=O)/C(=C/c3ccco3)C(=O)NC2=S)cc1,-95.1% (active)
10,COc1ccc(CN2C(=O)NC(=O)/C(=C\c3ccc(OC)c(OC)c3OC)C2=O)cc1,7.01%
